Consider 4 compounds from PubChem BioAssay (EPA / NIEHS).

Structures are written as SMILES. “And” between values parts separate entries of the source, which are not always exact repeats. Identical values can stand only once. Some compounds were tested as several samples or in several runs, with calls that do not always agree. The source made the active and inactive calls. The calls were made as follows: active = hit-call score of the fitted dose curve at least 0.9, where 1 is the maximum; inactive = score below 0.9.

Read-out in experiment [1]: Interleukin-8 (IL8), CXCL8 (gene 3576)
The experiment in a line: BSK_MyoF_IL8: BioMAP Diversity Plus: MyoF Assay for Interleukin-8 (IL8) Biomarker Activity (AID 2284261). Particulars: primary human lung fibroblasts. In short, it runs like this:
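Lung fibroblasts (human primary) → chemical exposure → 24 h → IL-8 measured by ELISA. Signal increase scored versus DMSO control.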

Read-out in the next experiment: Decorin, DCN (gene 1634)
The experiment is described as follows: BSK_MyoF_Decorin: BioMAP Diversity Plus: MyoF Assay for Decorin Biomarker Activity (AID 2284265). The following applies: primary human lung fibroblasts. Put shortly: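 ELISA readout of decorin, 24 h post-dosing; primary human lung fibroblast (MyoF) culture; gain-of-signal fit vs DMSO baseline.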

A short description of experiment [2]: BSK_MyoF_SRB: Viability Assessment in the BioMAP Diversity Plus: MyoF Assay (AID 2284267).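 Also: total protein by SRB absorbance in parallel cultures as cytotoxicity measure.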 The following applies: primary human lung fibroblasts. Put shortly:
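Confluent human lung fibroblasts were exposed to test chemicals for 24 h. Parallel wells were then fixed in 10% TCA, stained with 0.1% sulforhodamine B and measured at 560 nm. DMSO served as baseline for curve fitting.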

Read-out in experiment [3]: TIMP metallopeptidase inhibitor 1 (TIMP1), TIMP1 (gene 7076)
The experiment in a line: BSK_MyoF_TIMP1: BioMAP Diversity Plus: MyoF Assay for TIMP metallopeptidase inhibitor 1 (TIMP1) Biomarker Activity (AID 2284269). The following applies: primary human lung fibroblasts. Put shortly: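 ELISA read-out of TIMP-1 from primary human lung fibroblast cultures 24 h after compound dosing; gain of signal relative to DMSO vehicle baseline defines activity.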

Read-out in experiment [4]: Eotaxin 3, CCL26 (gene 10344)
The experiment is described as follows: BSK_BF4T_Eotaxin3: BioMAP Diversity Plus: BF4T Assay for Eotaxin 3 Biomarker Activity (AID 2284258). Particulars: primary human bronchial epithelial cells with fibroblasts. In short, it runs like this:
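ELISA measurement of Eotaxin-3 after 24 h chemical exposure in a bronchial epithelial/dermal fibroblast co-culture, with DMSO as baseline. Parallel SRB staining (0.1% SRB after 10% TCA fixation, 560 nm) flagged overt cytotoxicity.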

Read-out in experiment [5]: Monocyte Chemoattractant Protein-1 (MCP1), CCL2 (gene 6347)
The experiment in a line: BSK_BF4T_MCP1: BioMAP Diversity Plus: BF4T Assay for Monocyte Chemoattractant Protein-1 (MCP1) Biomarker Activity (AID 2284259). The following applies: primary human bronchial epithelial cells with fibroblasts. In short, it runs like this: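 MCP-1 ELISA readout taken 24 h after dosing in the BF4T system (bronchial epithelial cells plus dermal fibroblasts). Parallel SRB total-protein staining flagged cytotoxicity; DMSO served as baseline, positive fitting direction.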

Read-out in another experiment: CD90, THY1 (gene 7070)
The experiment is described as follows: BSK_BF4T_CD90: BioMAP Diversity Plus: BF4T Assay for CD90 Biomarker Activity (AID 2284262). Particulars: primary human bronchial epithelial cells with fibroblasts. Put shortly:
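CD90 levels by ELISA after 24 h treatment of human bronchial epithelial cell/dermal fibroblast cultures, analysed versus DMSO. Overt cytotoxicity checked in parallel cultures by sulforhodamine B staining.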

Read-out in experiment [6]: Interleukin-8 (IL8), CXCL8 (gene 3576)
The experiment is described as follows: BSK_BF4T_IL8: BioMAP Diversity Plus: BF4T Assay for Interleukin-8 (IL8) Biomarker Activity (AID 2284263). The following applies: primary human bronchial epithelial cells with fibroblasts. In short, it runs like this:
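Human bronchial epithelial cells with dermal fibroblasts co-culture; IL-8 measured by ELISA 24 hours after dosing, fitted vs DMSO. Cytotoxicity tracked in parallel cultures by SRB total-protein staining.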

Read-out in experiment [7]: Interleukin-1 alpha (IL1a), IL1A (gene 3552)
The experiment is described as follows: BSK_BF4T_IL1a: BioMAP Diversity Plus: BF4T Assay for Interleukin-1 alpha (IL1a) Biomarker Activity (AID 2284264). Particulars: primary human bronchial epithelial cells with fibroblasts. Put shortly: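 ELISA read-out of IL-1α from bronchial epithelial cell/dermal fibroblast co-cultures 24 h after compound addition. Increases scored against DMSO negative control. Cytotoxicity monitored by sulforhodamine B staining of parallel cultures.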

Read-out in experiment [8]: Matrix Metallopeptidase 1 (MMP1), MMP1 (gene 4312)
The experiment in a line: BSK_MyoF_MMP1: BioMAP Diversity Plus: MyoF Assay for Matrix Metallopeptidase 1 (MMP1) Biomarker Activity (AID 2284268). Particulars: primary human lung fibroblasts. In short, it runs like this: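 Cells: human lung fibroblasts. Exposure: 24 h chemical dosing. Detection: ELISA for MMP1. Analysis: upward fitting against DMSO negative control.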

Read-out in experiment [9]: Matrix Metallopeptidase 1 (MMP1), MMP1 (gene 4312)
The experiment is described as follows: BSK_BF4T_MMP1: BioMAP Diversity Plus: BF4T Assay for Matrix Metallopeptidase 1 (MMP1) Biomarker Activity (AID 2284270). The following applies: primary human bronchial epithelial cells with fibroblasts. In short, it runs like this: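 MMP-1 quantified by ELISA in primary human bronchial epithelial/dermal fibroblast co-cultures, 24 hours post-dosing, with DMSO as baseline; parallel sulforhodamine B staining (560 nm) tracks overt cytotoxicity.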

Read-out in experiment [10]: Matrix Metallopeptidase 3 (MMP3), MMP3 (gene 4314)
The experiment is described as follows: BSK_BF4T_MMP3: BioMAP Diversity Plus: BF4T Assay for Matrix Metallopeptidase 3 (MMP3) Biomarker Activity (AID 2284271). The following applies: primary human bronchial epithelial cells with fibroblasts. Put shortly:
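MMP-3 level read by ELISA after 24 h chemical exposure of bronchial epithelial cell/dermal fibroblast co-cultures, fitted upward relative to DMSO. Parallel cultures stained with 0.1% SRB after TCA fixation gauge overt cytotoxicity.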

Read-out in experiment [11]: Tissue plasminogen activator (tPA), PLAT (gene 5327)
The experiment is described as follows: BSK_BF4T_tPA: BioMAP Diversity Plus: BF4T Assay for Tissue plasminogen activator (tPA) Biomarker Activity (AID 2284272). The following applies: primary human bronchial epithelial cells with fibroblasts. In short, it runs like this:
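tPA level quantified by ELISA at 24 h post-treatment in bronchial epithelial/dermal fibroblast co-cultures, gain of signal scored against DMSO baseline. Parallel cultures stained with 0.1% SRB (560 nm) to flag overt cytotoxicity.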

Read-out in experiment [12]: Plasminogen Activator Inhibitor-1 (PAI1), SERPINE1 (gene 5054)
The experiment in a line: BSK_BF4T_PAI1: BioMAP Diversity Plus: BF4T Assay for Plasminogen Activator Inhibitor-1 (PAI1) Biomarker Activity (AID 2284273). The following applies: primary human bronchial epithelial cells with fibroblasts. Put shortly:
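PAI-1 levels quantified by ELISA 24 h post-dosing in bronchial epithelial cell plus dermal fibroblast cultures. Signal gain referenced to DMSO baseline. Sulforhodamine B total-protein staining of parallel wells checked cytotoxicity.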

Experiment [13] in a line: BSK_BF4T_SRB: Viability Assessment in the BioMAP Diversity Plus: BF4T Assay (AID 2284274). The following applies: primary human bronchial epithelial cells with fibroblasts. Put shortly: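 Cytotoxicity measured as total protein: cells fixed with 10% TCA, stained with 0.1% SRB, read at 560 nm. Bronchial epithelial/dermal fibroblast co-culture, 24 h after dosing, with positive-direction fitting relative to DMSO.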

Read-out in experiment [14]: urokinase Plasminogen Activator (uPA), PLAU (gene 5328)
The experiment in a line: BSK_BF4T_uPA: BioMAP Diversity Plus: BF4T Assay for urokinase Plasminogen Activator (uPA) Biomarker Activity (AID 2284275). The following applies: primary human bronchial epithelial cells with fibroblasts. Put shortly:
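uPA levels measured by ELISA at 24 hours in BF4T cultures (bronchial epithelial cells plus dermal fibroblasts) and compared with DMSO; cytotoxicity tracked in parallel cultures by sulforhodamine B staining.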

Read-out in experiment [15]: Matrix Metallopeptidase 9 (MMP9), MMP9 (gene 4318)
The experiment in a line: BSK_BF4T_MMP9: BioMAP Diversity Plus: BF4T Assay for Matrix Metallopeptidase 9 (MMP9) Biomarker Activity (AID 2284276). Particulars: primary human bronchial epithelial cells with fibroblasts. In short, it runs like this:
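MMP-9 levels were measured by ELISA after 24 h exposure of bronchial epithelial cell/dermal fibroblast co-cultures, with DMSO as baseline. Parallel cultures were stained with 0.1% SRB after TCA fixation, read at 560 nm, to flag overt cytotoxicity.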

Read-out in experiment [16]: Interleukin-8 (IL8), CXCL8 (gene 3576)
The experiment in a line: BSK_IMphg_IL8: BioMAP Diversity Plus: IMphg Assay for Interleukin-8 (IL8) Biomarker Activity (AID 2284277). Particulars: primary human endothelial cells with macrophages. Put shortly: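 IL-8 levels were measured by ELISA 24 h after dosing in primary human venular endothelial cell–macrophage cultures, referenced to DMSO; parallel SRB staining monitored overt cytotoxicity.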

Read-out in experiment [17]: Intercellular Adhesion Molecule 1 (ICAM1), ICAM1 (gene 3383)
The experiment is described as follows: BSK_BF4T_ICAM1: BioMAP Diversity Plus: BF4T Assay for Intercellular Adhesion Molecule 1 (ICAM1) Biomarker Activity (AID 2284260). Particulars: primary human bronchial epithelial cells with fibroblasts. In short, it runs like this:
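ICAM-1 levels measured by ELISA after 24 h chemical treatment of bronchial epithelial cell/dermal fibroblast co-cultures, read against DMSO baseline. Overt cytotoxicity checked in parallel cultures by sulforhodamine B staining.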

Read-out in the next experiment: KRT18 (gene 3875)
The experiment is described as follows: BSK_BF4T_Keratin818: BioMAP Diversity Plus: BF4T Assay for Keratin 818 Biomarker Activity (AID 2284266). Particulars: primary human bronchial epithelial cells with fibroblasts. In short, it runs like this:
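Keratin 8/18 levels quantified by ELISA after 24 h chemical treatment of bronchial epithelial cell/dermal fibroblast co-cultures, fitted in positive direction relative to DMSO. Parallel SRB staining tracks overt cytotoxicity.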

Consider `CCCCCCCCCCCCCC[N+](C)(C)C`, for which the AC50 in experiment [1] was 9.47 µM (active); in the experiment with Decorin, DCN (gene 1634), 28.4 µM (active); in experiment [2], 5.25 µM (active); in [3], 3.32 µM (active).
For the compound `FC(F)(I)C(F)(F)C(F)(F)C(F)(F)C(F)(F)C(F)(F)I`, the AC50 in experiment [4] is 8.19 µM (active) [middle of 5 runs]; in experiment [5], 8.32 µM (active) [middle of 5 runs]; in experiment [1] it was 15 µM (active) and 16.4 µM (active) and 15.6 µM (active); with CD90, THY1 (gene 7070), 6.21 µM (active); in [6] it was 14.9 µM (active) [middle of 5 runs]; in [7], 22.7 µM (active) [middle of 5 runs]. The AC50 in the experiment with Decorin, DCN (gene 1634) is 7.74 µM (active) [middle of 5 runs]; in experiment [2] it was 7.31 µM (active) [middle of 5 runs]; in [3], 7.01 µM (active) [middle of 5 runs]; in [9], 23.4 µM (active) [middle of 5 runs]; in [10] it was 19.3 µM (active) [middle of 4 runs]; in [11] it was 7.56 µM (active) [middle of 5 runs]. Besides, the AC50 is 19.3 µM (active) [middle of 5 runs] in [12]; 21.9 µM (active) [middle of 5 runs] in experiment [13]; 14.4 µM (active) [middle of 5 runs] in [14]; 18.9 µM (active) [middle of 5 runs] in experiment [15]; 47.1 µM (active) [middle of 4 runs] in experiment [16]. Further, the outcome in experiment [1] was “inactive”; in the experiment with CD90, THY1 (gene 7070) it was “inactive”; in experiment [8], “inactive”; in [10] it was “inactive”; in experiment [16], “inactive”.
Regarding `NCC(F)(F)C(F)(F)C(F)(F)C(F)(F)C(F)(F)C(F)(F)C(F)(F)F`, the outcome was “inactive” in [4]; “inactive” in experiment [5]; “inactive” in [17]; “inactive” in experiment [1]; “inactive” with CD90, THY1 (gene 7070); “inactive” in experiment [6]. For the same compound, the outcome in [7] is “inactive”; with Decorin, DCN (gene 1634), “inactive”; with KRT18 (gene 3875) it was “inactive”; in [2] it was “inactive”; in experiment [8], “inactive”; in experiment [3] it was “inactive”. For the same compound, the result in [9], in experiment [10], in [11], in [12], in [13] and in experiment [14] was inactive. Besides, the result in experiment [15] and in experiment [16] was inactive. In addition, in [5], the AC50 is 220 nM (active).
Turning to `OCCC(F)(F)C(F)(F)C(F)(F)C(F)(F)C(F)(F)C(F)(F)F`, the outcome in [4] was “inactive”; in experiment [5] it was “inactive”; in experiment [17] it was “inactive”; in [1] it was “inactive”; with CD90, THY1 (gene 7070), “inactive”; in experiment [6], “inactive”. Further, the outcome is “inactive” in [7]; “inactive” with Decorin, DCN (gene 1634); “inactive” with KRT18 (gene 3875); “inactive” in experiment [2]; “inactive” in [8]; “inactive” in experiment [3]. Further, the outcome in experiment [9], in [10], in experiment [11], in experiment [12], in experiment [13] and in experiment [14] was inactive. The result in experiment [15] and in [16] was inactive.

As usually defined, the AC50 is the midpoint of the concentration-response curve, whichever way the signal moves.
